# Experimental data: the supplement of paper PMC6555819
# Tests used:
# Assay in all cases: PBM binding z-score (relative to random genomic background probes); higher = stronger binding; sequences stand for … in GC…GCGATTGACAGCGTAGAATGAAGG
# [1] = system: RARb homodimer (NR concentration 270 nM)
# Procedure, shortened: (§1)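 Regression normalization was applied to scanned fluorescence from custom Agilent 4×180K protein-binding microarrays. Before scanning, arrays were incubated 1 h with ligand-free nuclear receptor dimers, and binding was detected with antibodies against each partner (one per run). Binding z-scores use the random background probes as reference.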
# [2] = system: RARg:RXRa (NR concentration 270 nM, RXRa partner concentration 90 nM)
# Procedure, shortened: as §1
# [3] = system: RARg homodimer (NR concentration 270 nM)
# Procedure, shortened: as §1
# [4] = system: RXRa DBDmut IVT, anti-RXR (DBD mutation: RXRa K156A/R161A, NR concentration 90 nM)
# Procedure, shortened: as §1
# [5] = system: RXRa homodimer (NR concentration 180 nM)
# Procedure, shortened: as §1
# [6] = system: THRa:RXRa (NR concentration 90 nM, RXRa partner concentration 90 nM)
# Procedure, shortened: as §1
# [7] = system: THRa homodimer (NR concentration 90 nM)
# Procedure, shortened: as §1
# [8] = system: VDR:RXRa (NR concentration 270 nM, RXRa partner concentration 90 nM)
# Procedure, shortened: as §1
# [9] = system: VDR homodimer (NR concentration 270 nM)
# Procedure, shortened: as §1
Sequence,PBM binding z-score [1],PBM binding z-score [2],PBM binding z-score [3],PBM binding z-score [4],PBM binding z-score [5],PBM binding z-score [6],PBM binding z-score [7],PBM binding z-score [8],PBM binding z-score [9]
CCTAGCAGGCCAATCTGGGTCACTCACGGCTTGA,2.23,1.18,1.36,0.336,0.802,3.47,0.637,0.411,0.103
ATCCCTAGGTAAGACTCAGTTCAGTGAAGAACGC,0.754,-0.0118,-0.0617,0.567,0.0289,0.832,1,–,1.07
AGAACGATGGCAATGAGTTGATAGCACGGGTGGC,-1.04,-0.249,0.108,-0.297,0.0313,-0.986,-0.999,0.528,-0.0604
CCGACTGGGGCAGACAGGTTACCATACCATCCGG,0.849,0.341,0.456,-0.96,0.238,-0.0397,0.0396,-0.343,-0.23
TCGATTAGGTTAGGGGCATTCAGAATGGCGTCGA,1.25,0.511,0.723,1.34,0.857,1.33,0.776,0.781,1.08
TCTTGTAGATCAGCAGGCTAAGAAAGCTGGCCAA,-0.81,-0.564,-0.754,0.38,-0.261,-0.424,-1.21,-0.106,-0.475
TAGCCTAGGTCATCCAGGGGCCAGTATAGAAAGC,3.71,6.41,5.07,0.731,2.94,3.55,0.878,3.1,0.913
CGTCCAAAGTCAATGCTAGGTCAGTGAAAGCATT,2.39,2.4,1.31,0.43,0.344,2.01,0.698,0.457,0.435
CAAACTAGGTCAAAGTTCAAAGTCGAGCCAACCA,4.52,7.71,6.23,3.95,8.77,4.23,1.21,6.12,4.43
CGTCAAAGTTCAAGGGAACGTAACAGAAAGCAGC,3.52,4.97,5.93,4.46,4.17,1.72,-0.254,3.12,2.72
AGAACGAGGCCAATGAGTTGATAGCACGGGTGGC,0.127,0.169,0.718,1.01,0.286,0.223,0.00356,3.09,1.71
TCTTGTTGATCAAGCAGGTTAAGAAAGCCTGAGT,0.418,-0.0831,-0.348,0.561,0.248,0.444,-0.1,0.244,0.0832
AGAACGAGGGCAATGAGTTGCTAGCACGGGTGGC,0.949,0.847,1.24,1.67,0.545,0.677,-0.316,3.91,1.49
CCTGCTAAGTCATGGTCAGCTAATCTACAGTATG,0.142,0.135,0.315,0.518,0.0599,-0.13,-0.892,-0.252,-0.337
ACCTCTAGGTAACAAGTTCAGTGAAAGAGAGGAC,1.85,1.11,1.08,0.979,0.678,1.21,0.425,1.59,2.2
TCGAGTAGGTTAGCAATGGGGCATTCAGCTTTCT,0.353,0.194,-0.0673,0.158,0.129,-0.27,-0.716,-0.142,-0.45
TCATGTAGATCAAGCAGGTTAAGAAAGCCTGAGT,0.058,0.118,0.0856,0.962,0.48,0.397,-0.412,0.938,0.0758
ACTAGCAGCCCAAGTTTGGGTCACTCAAACAAAG,1.74,0.618,0.518,-0.56,0.612,2.1,1.15,–,-0.0283
AGTCAAAGTTCAGGACGAGGTATCGTAAAGCACG,2.81,4.03,4.67,2.93,2.81,2.54,0.691,2.29,2.06
TCTTGTAGATCAAGCAGGTTAAGAATGCCTGAGT,0.163,-0.103,-0.0252,0.563,0.24,0.276,-0.376,0.48,0.0352
GATATTAGTTGAAAGGGCAACCGAATGATTCTCG,2.28,1.73,1.61,1.04,1.58,0.705,0.0377,0.661,0.787
ATCTCTAGCTAAAAGTTCAGTGAATCCCGAGGAT,2.38,1.43,1.84,0.736,0.493,0.457,-0.0184,0.955,1.64
ACAGACAGGTGATGAAGGTAACTCAAGCTATCAT,0.13,0.288,0.537,-0.0436,0.166,0.289,-0.0849,0.0355,-0.318
CGAACTAGGTCAAGGACATTGAATCTCCGCACGC,3.12,3.91,4.46,1.62,2.91,3.16,2.43,1.73,1.13
AGAATGAGGCTAAGATCAGGGAAACAGAATACAT,0.17,0.222,0.265,-0.309,-0.046,0.533,0.04,-0.231,-0.208
CTACCAAGGTGAAGAAGGTCGTTGATTACTATTC,1.74,1.35,1.07,0.727,1.34,2.13,0.885,4.25,1.34
ACTCGGAGGACAAAGGTCAGAGCGACGCCAGTGA,4.63,6.19,5.38,1.24,5.37,3.66,0.5,–,1.18
TCTAGTTGGTCAAAGGTCCCACACTCGAAATGCG,1.47,1.55,1.05,1.26,1.75,0.71,0.58,–,0.39

Sequence,PBM binding z-score [1],PBM binding z-score [2],PBM binding z-score [3],PBM binding z-score [4],PBM binding z-score [5],PBM binding z-score [6],PBM binding z-score [7],PBM binding z-score [8],PBM binding z-score [9]
ACTATTAGTTGACTTAGGGCAACCGCTACGACGC,0.908,0.58,0.586,0.636,0.331,1.39,0.625,–,0.173
ATCTCTAGGTAAAGATTGTTCAGTGAATGCAAAT,0.0182,-0.0248,0.361,0.286,-0.291,0.472,0.375,–,0.0196
TCTAGCAGGCCAGAGGGTCACGCAAGAGGTACGG,3.37,3.78,3.41,-0.273,4.06,2.33,-0.0703,–,0.674
TCTATTAGTTGAAGGGCAATCGACGAGTCCGTTT,0.87,0.355,0.467,1.61,0.559,0.0989,-0.0938,–,1.42
GCAGACAGGTGAAACGCAGGTAACTCCGGGTGGC,0.0338,0.702,-0.185,-0.71,0.572,1.32,-0.603,–,-0.791
CCGAGTAAGTTATGGGGCATTCAGGCAACGGTGA,0.181,-0.241,-0.0978,0.0937,-0.299,0.0579,-0.117,–,-0.0157
CAAACTAGGTCAAAGGTCAAATTCGAGCCAACCA,4.86,8.92,7.49,3.06,10.2,4.77,1.67,–,3.08
CCTCGTAGGACAGAAGGTCAGAGCTGTCCGCTTT,3.4,3.02,3.4,0.251,2.18,1.7,-0.0633,–,0.412
TCATATAGGTAAAGGGGAAAGTCGAACGATATGA,0.241,0.707,0.688,1.39,1.21,0.241,-0.0232,–,-0.173
CTTTACGGGTCACTCCAGGTTATAGCATCGGAGT,3.36,4.62,4.65,2.29,4.54,5.08,0.775,–,1.88
TGTCAAAGTTCAAAGGTAATGTAAGTATCCACAC,3.63,5.97,5.84,4.44,6.5,3.15,-0.177,–,3.96
ATCTCTAGTTAACCAAGTTCAGTGAATGCCGAAC,1.4,0.578,0.612,0.814,0.549,1.19,0.332,–,3.16
CCTACTGGGCCATCAGGTCATTTATATCAACGTT,2.44,1.8,1.64,0.641,0.891,3.14,3.01,–,1.61
GCGACTGGCGCATCAGCAGGTTACCATAACTTAA,-0.252,-0.477,-0.547,-0.402,-0.293,-0.328,-0.551,–,-0.6
ATATGTAAGTTAAGGGTCATTCAGGTTGGTTCGC,3.8,3.97,3.2,2.13,4.89,3.5,1.55,–,4.67
TCTTGTGGATCAACAGGAGGTTAAGAAAGATCGA,0.619,1.18,0.266,0.248,0.985,1.01,-0.626,–,0.119
GCGACTGGGGCATCAGCAGGTAACCATAACTTAA,0.543,0.292,0.296,0.0904,0.119,0.856,0.168,–,-0.668
TGAATGAGGTTAAAGATCAGGGTACGTGGCGTCG,1.27,2.36,1.42,1.41,3.5,2.78,0.878,–,1.25
ATATGTAGGCTAAGGGTCATTCAGGTTGGTTCGC,3.85,3.93,2.76,2.03,4.31,3.16,1.17,–,3.63
GCTAGTTGGTCAGGAAAAGGTCACACACCGGTCG,5.07,5.34,4.46,0.286,4.98,3.52,1.64,–,1.68
CCTGCTAGGTCATGCTCAGCTAATCTACAGTATG,2.76,3.89,4.39,2.05,2.4,2.57,0.87,–,0.178
ATCTCTAGGTAAAAGTTGAGTGAATCCCGAGGAT,0.0614,0.517,0.653,0.044,0.435,0.387,0.0583,–,-0.06
TGTCAAAGTCCAAAGGTAACGTAAGTATCCACAC,1.08,1.64,1.23,0.368,0.946,1.11,-0.182,–,0.0854
CCTTACGGGTCATGGTTATAGCACGGGTGGTACG,3.03,4.4,3.82,0.187,4.81,2.67,-0.082,–,0.582
CCTACTGGACCACGAAAGGTCATTGATTCAGTGA,4.5,4.44,3.94,1.31,5.46,3.36,1.6,–,2.68
ATATGTAGGTTATCCGGTCATTCAGTTTGCGCAT,2.35,2.11,1.83,0.932,1.4,1.67,1.08,–,1.53
CGAACTAGGTCATTGACCGGACAGTGAATAGTAA,2.74,4.42,4.59,2.25,2.82,2.57,0.878,–,1.18
